Data as given in PubChem BioAssay (EPA / NIEHS).
Inconclusive results are not listed. The source made the active and inactive calls. Rule for the calls, unless noted: active = hit-call score of the fitted dose curve at least 0.9, where 1 is the maximum; inconclusive = response in the unintended direction; inactive = score below 0.9.

Tests used:
[1] = TOX21_p53_BLA_p2_viability: Viability Assessment in the Tox21 HCT-116 p53 Agonism Beta-lactamase Assay, Phase 2 (AID 2283591);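 note: compound exposure lasted 16 h at 37 °C; actives lower the ATP signal meaning cytotoxicity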
Procedure, shortened: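 HCT116 p53-bla cells, 4000/well, dosed after 5 h plating (217-fold dilution of DMSO stocks) and incubated 16 h at 37C. Viability taken as cellular ATP by CellTiter-Glo luminescence after 30 min RT; signal loss marks cytotoxicity.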

[2] = target: Cellular tumor antigen p53 (Homo sapiens) (UniProt P04637); assay: TOX21_p53_BLA_p2_ratio: Tox21 HCT-116 p53 Agonism Beta-lactamase Assay, Ratio, Phase 2 (AID 2283592)
Cellular tumor antigen p53 (Homo sapiens), sequence (P04637 whole entry, looked up): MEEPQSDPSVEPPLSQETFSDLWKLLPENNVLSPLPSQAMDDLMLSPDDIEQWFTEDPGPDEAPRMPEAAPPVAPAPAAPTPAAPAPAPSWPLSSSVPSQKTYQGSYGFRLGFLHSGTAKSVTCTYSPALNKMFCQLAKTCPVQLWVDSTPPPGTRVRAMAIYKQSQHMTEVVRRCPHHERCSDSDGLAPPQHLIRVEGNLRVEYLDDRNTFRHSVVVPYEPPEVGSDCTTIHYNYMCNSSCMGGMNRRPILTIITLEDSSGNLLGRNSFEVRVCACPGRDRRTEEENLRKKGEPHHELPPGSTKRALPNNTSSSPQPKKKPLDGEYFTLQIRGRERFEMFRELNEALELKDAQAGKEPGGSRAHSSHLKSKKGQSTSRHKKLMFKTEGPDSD
Procedure, shortened: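 Human colon HCT116 cells with an inducible p53 beta-lactamase reporter are exposed to test chemicals for 16 h at 37C. Reporter induction is read as the 460/530 nm emission ratio after CCF4-AM loading, normalized to DMSO.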

[3] = TOX21_p53_BLA_p3_viability: Viability Assessment in the Tox21 HCT-116 p53 Agonism Beta-lactamase Assay, Phase 3 (AID 2283593);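 note: cells exposed to compound for 16 h before reading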
Procedure, shortened: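 HCT116 cells, 4000/well, dosed 5 h after plating by pin transfer (217-fold dilution from DMSO stock) and incubated 16 h at 37C, 5% CO2. Viability read as ATP luminescence with CellTiter-Glo after 30 min at room temperature.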

[4] = target: Cellular tumor antigen p53 (Homo sapiens) (UniProt P04637); assay: TOX21_p53_BLA_p3_ratio: Tox21 HCT-116 p53 Agonism Beta-lactamase Assay, Ratio, Phase 3 (AID 2283596)
Procedure, shortened: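 HCT116 p53-bla cells (4000/well) given compound in DMSO (217-fold dilution) after 5 h, incubated 16 h at 37C. CCF4-AM substrate 2 h at room temperature; 460/530 nm emission ratio, gain fitted against DMSO.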

[5] = TOX21_p53_BLA_p4_viability: Viability Assessment in the Tox21 HCT-116 p53 Agonism Beta-lactamase Assay, Phase 4 (AID 2283597);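 note: hits lower the luminescence signal meaning cytotoxicity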
Procedure, shortened: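 Luminescent ATP readout (CellTiter-Glo, 30 min, room temperature) in the same wells as the p53 bla ratio. HCT116 cells were treated for 16 h at 37C with DMSO-dissolved compounds.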

[6] = target: Cellular tumor antigen p53 (Homo sapiens) (UniProt P04637); assay: TOX21_p53_BLA_p5_ratio: Tox21 HCT-116 p53 Agonism Beta-lactamase Assay, Ratio, Phase 5 (AID 2283599)
Procedure, shortened: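 HCT-116 p53-bla cells (4000/well) plated 5 h, dosed with compound (217-fold DMSO dilution) for 16 h at 37 C; CCF4-AM substrate 2 h at room temperature. Activity is the 460/530 nm emission ratio (405 nm excitation), fitted in gain-of-signal direction versus DMSO.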

[7] = target: Cellular tumor antigen p53 (Homo sapiens) (UniProt P04637); assay: TOX21_p53_BLA_p4_ratio: Tox21 HCT-116 p53 Agonism Beta-lactamase Assay, Ratio, Phase 4 (AID 2283601)
Procedure, shortened: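 HCT-116 p53 beta-lactamase reporter cells (4000/well) preincubated 5 h, then compound (217-fold dilution of DMSO stock) for 16 h at 37C. CCF4-AM substrate added 2 h at room temperature; 460/530 nm emission ratio fitted upward versus DMSO.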

[8] = TOX21_p53_BLA_p5_viability: Viability Assessment in the Tox21 HCT-116 p53 Agonism Beta-lactamase Assay, Phase 5 (AID 2283600)
Procedure, shortened: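 Seeded cells (4000/well) settle 5 h before compound addition. Plates then incubate 16 h at 37C, receive FRET substrate for 2 h, and finally CellTiter-Glo, with luminescence measured after a 30 min room-temperature incubation.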

[9] = CCTE_Deisenroth_H295R-HTRF_384WELL_ESTRADIOL: CCTE's H295R-HTRF Assay Evaluation of Estradiol Concentration, Deisenroth Lab (AID 2284361; active = hit-call score of the fitted dose curve at least 0.9, where 1 is the maximum; inactive = score below 0.9); conditions: actives raise or lower the signal
Procedure, shortened: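 H295R cells exposed 48 h to chemicals at 0.001 - 100 uM final (nine points, triplicate); estradiol in conditioned medium measured by HTRF immunoassay, fitted bidirectionally versus DMSO. Viability by CellTiter-Glo on same plates.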

[10] = CCTE_Deisenroth_H295R-HTRF_384WELL_TESTOSTERONE: CCTE's H295R-HTRF Assay Evaluation of Testosterone Concentration, Deisenroth Lab (AID 2284373; active = hit-call score of the fitted dose curve at least 0.9, where 1 is the maximum; inactive = score below 0.9); conditions: actives raise or lower the signal
Procedure, shortened: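 Testosterone secreted into medium was quantified by direct HTRF immunoassay after a 48 h treatment of H295R adrenocortical cells (nine concentrations, 0.001–100 uM final). Gain or loss fitted relative to DMSO; CellTiter-Glo viability read on same plates.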

[11] = CCTE_Deisenroth_H295R-HTRF_384WELL_CTOX: Cytotoxicity Assessment in CCTE's H295R-HTRF Assay, Deisenroth Lab (AID 2284380)
Procedure, shortened: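 H295R adrenocortical carcinoma cells plated 24 h, then exposed 48 h to nine-point series 0.001–100 uM final, triplicate, n=5. ATP measured by CellTiter-Glo 2.0 luminescence on same plates after medium collection; loss versus DMSO.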

[12] = target: THRA (gene 7067) (UniProt P10827); assay: TOX21_TRA_COA_Antagonist_Followup_ratio: Tox21 Thyroid Hormone Receptor alpha Antagonism through Coactivator Recruitment Follow-Up Assay, Ratio (AID 2283953)
THRA (gene 7067), sequence (P10827 whole entry, looked up, the tested form may be a part): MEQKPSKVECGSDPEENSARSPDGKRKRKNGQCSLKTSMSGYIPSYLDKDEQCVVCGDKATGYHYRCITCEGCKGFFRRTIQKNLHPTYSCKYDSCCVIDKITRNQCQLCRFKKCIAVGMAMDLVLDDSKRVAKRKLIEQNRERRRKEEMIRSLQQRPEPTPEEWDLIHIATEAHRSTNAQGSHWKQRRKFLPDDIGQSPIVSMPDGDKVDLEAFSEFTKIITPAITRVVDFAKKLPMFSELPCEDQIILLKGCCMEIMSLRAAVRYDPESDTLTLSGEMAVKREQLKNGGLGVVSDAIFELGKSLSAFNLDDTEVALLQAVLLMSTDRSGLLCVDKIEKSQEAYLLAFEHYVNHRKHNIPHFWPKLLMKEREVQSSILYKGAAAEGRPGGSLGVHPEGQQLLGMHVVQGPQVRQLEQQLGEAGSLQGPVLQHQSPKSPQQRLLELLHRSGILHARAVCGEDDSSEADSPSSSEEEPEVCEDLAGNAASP
Procedure, shortened: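 520:495 nm emission ratio (excitation 340 nm) reports fluorescein-SRC-2 peptide recruitment to GST-TRα LBD by TR-FRET with Tb anti-GST antibody. Values were normalized to DMSO (0%) and T3 control wells (100%); loss of signal indicated antagonism.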

[13] = target: THRB (gene 7068) (UniProt P10828); assay: TOX21_TRB_BLA_Antagonist_Followup_ratio: Tox21 Thyroid Hormone Receptor beta Antagonism Beta-lactamase (BLA) Follow-Up Assay, Ratio (AID 2283958)
THRB (gene 7068), sequence (P10828 whole entry, looked up, the tested form may be a part): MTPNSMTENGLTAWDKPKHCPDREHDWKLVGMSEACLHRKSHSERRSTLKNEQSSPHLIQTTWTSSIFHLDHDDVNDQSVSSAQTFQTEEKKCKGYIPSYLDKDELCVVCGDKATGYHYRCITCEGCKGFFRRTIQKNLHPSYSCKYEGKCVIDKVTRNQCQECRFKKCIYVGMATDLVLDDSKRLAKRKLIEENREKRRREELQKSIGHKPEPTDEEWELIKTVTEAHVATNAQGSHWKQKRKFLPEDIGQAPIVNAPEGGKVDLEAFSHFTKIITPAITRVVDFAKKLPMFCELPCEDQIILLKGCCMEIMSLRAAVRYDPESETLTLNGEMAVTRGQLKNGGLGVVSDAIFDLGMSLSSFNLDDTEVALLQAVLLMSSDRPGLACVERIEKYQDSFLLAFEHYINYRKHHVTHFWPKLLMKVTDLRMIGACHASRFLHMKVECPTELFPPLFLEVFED
Procedure, shortened: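 HEK293T TRb-bla (GAL4 DBD + hTRβ LBD), 2% cs-FBS phenol red-free DMEM, 5 h attach; cpds 11-pt triplicate, 18 h 37C; CCF4-AM 2 h RT; 460/530 ratio vs DMSO; CellTiter-Glo viability same wells.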

[14] = TOX21_TRB_BLA_Antagonist_Followup_viability: Viability Assessment in the Tox21 Thyroid Hormone Receptor beta Antagonism Beta-lactamase (BLA) Follow-Up Assay (AID 2283961)
Procedure, shortened: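 In the same wells as the reporter read, cell health was gauged by CellTiter-Glo ATP luminescence, with signal loss indicating reduced viability. Cells had been exposed to test compounds for 18 h.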

[15] = target: THRB (gene 7068) (UniProt P10828); assay: TOX21_TRB_COA_Antagonist_Followup_ratio: Tox21 Thyroid Hormone Receptor beta Antagonism through Coactivator Recruitment Follow-Up Assay, Ratio (AID 2283967)
Procedure, shortened: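 Cell-free TR-FRET: GST-TRb LBD (5.0 nM) with fluorescein-SRC-2 peptide (200 nM) and Tb anti-GST antibody (2 nM), 0.10% BSA. 520:495 nm emission ratio normalized to DMSO (0%) and T3 (100%).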

[16] = target: Retinoic acid receptor RXR-alpha (Homo sapiens) (UniProt P19793); assay: TOX21_TR_RXR_BLA_Antagonist_Followup_ratio: Tox21 Thyroid Hormone Receptor beta Retinoid X Receptor alpha (RXRa) Antagonism Beta-lactamase (BLA) Follow-Up Assay, Ratio (AID 2283972)
Retinoic acid receptor RXR-alpha (Homo sapiens), sequence (P19793 whole entry, looked up): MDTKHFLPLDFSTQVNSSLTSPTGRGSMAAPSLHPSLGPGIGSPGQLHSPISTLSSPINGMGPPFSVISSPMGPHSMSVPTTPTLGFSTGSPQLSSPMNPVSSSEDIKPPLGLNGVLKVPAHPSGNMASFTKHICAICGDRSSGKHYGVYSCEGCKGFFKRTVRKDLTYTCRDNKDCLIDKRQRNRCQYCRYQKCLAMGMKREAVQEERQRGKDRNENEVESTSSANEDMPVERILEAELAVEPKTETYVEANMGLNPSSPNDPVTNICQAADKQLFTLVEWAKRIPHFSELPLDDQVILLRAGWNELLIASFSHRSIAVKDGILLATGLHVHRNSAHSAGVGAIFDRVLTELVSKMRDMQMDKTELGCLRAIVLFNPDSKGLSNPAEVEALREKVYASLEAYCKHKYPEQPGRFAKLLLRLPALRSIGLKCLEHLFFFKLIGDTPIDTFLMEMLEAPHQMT
Procedure, shortened: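 Compounds were tested in triplicate at 11 concentrations on RXRa-bla HEK293T cells for 16 h. Substrate cleavage ratio, normalized to DMSO, gave the endpoint.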

[17] = TOX21_TR_RXR_BLA_Antagonist_Followup_viability: Viability Assessment in the Tox21 Thyroid Hormone Receptor beta Retinoid X Receptor alpha (RXRa) Antagonism Beta-lactamase (BLA) Follow-Up Assay (AID 2283979)
Procedure, shortened: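 RXRa-bla HEK293T cells (2,500/well, phenol red-free DMEM, 2% charcoal-stripped FBS) were attached 5 h, then exposed to compounds at 11 concentrations in triplicate for 16 h at 37C. Viability measured by CellTiter-Glo ATP luminescence, bidirectional fitting versus DMSO.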

Measured: AC50

O=[Se]=O
active: [1] 16.1 µM | [2] 2.8 µM | [3] 7.66 µM | [4] 0.777 µM | [5] 21 µM | [7] 4.23 µM
inactive: [6]

CCCCCCCCCCCCCCCCCCn1cc[n+](C)c1
active: [2] 8.42 µM
inactive: [1] | [3] | [4] | [5] | [6] | [7]

C[C@@H]1CC[C@@]2(OC1)O[C@H]1[C@@H](O)[C@H]3[C@@H]4CC[C@H]5C[C@@H](O[C@@H]6O[C@H](CO)[C@H](O[C@@H]7O[C@H](CO)[C@@H](O)[C@H](O[C@@H]8OC[C@@H](O)[C@H](O)[C@H]8O)[C@H]7O[C@@H]7O[C@H](CO)[C@@H](O)[C@H](O[C@@H]8O[C@H](CO)[C@@H](O)[C@H](O)[C@H]8O)[C@H]7O)[C@H](O)[C@H]6O)[C@H](O)C[C@]5(C)[C@H]4CC[C@]3(C)[C@H]1[C@@H]2C
active: [1] 19 µM | [2] 39.1 µM | [3] 48.5 µM | [4] 81.5 µM | [5] 18.7 µM | [6] 69.7 µM | [8] 33.3 µM | [7] 76.9 µM | [9] 88.2 µM | [10] 2.93 µM | [11] 6.26 µM

CCN(CC)CCO[C@H]1CC[C@@]2(C)C(=CC[C@@H]3[C@@H]2CC[C@]2(C)C(=O)CC[C@@H]32)C1
not listed: [9] | [10] | [11]
inactive: all other assays above

CCC(=O)O[C@]1(c2ccccc2)CCN(C)C[C@H]1C
inactive: [1] | [2] | [3] | [4] | [5] | [6] | [8] | [7]
